Reference: PMC7862700, “An all-to-all approach to the identification of sequence-specific readers for epigenetic DNA modifications on cytosine”

Columns and labels:
Experiment in all cases: DAPPL (digital affinity profiling via proximity ligation, sequencing); 10 mM Tris-HCl pH 7.5, 50 mM NaCl, 1 mM DTT, 4% glycerol, room temperature, 30 min; GST-TFs on glutathione beads, 16-mer random dsDNA library, 0.1% formaldehyde crosslink after washing; high values mean tight binding
Details in all cases: protein: recombinant; tags: N-terminal GST; dsDNA, one strand shown
FLI1 = molecular target: T1, FLI1 (Homo sapiens, UniProt Q01543 1-452)
T1 sequence: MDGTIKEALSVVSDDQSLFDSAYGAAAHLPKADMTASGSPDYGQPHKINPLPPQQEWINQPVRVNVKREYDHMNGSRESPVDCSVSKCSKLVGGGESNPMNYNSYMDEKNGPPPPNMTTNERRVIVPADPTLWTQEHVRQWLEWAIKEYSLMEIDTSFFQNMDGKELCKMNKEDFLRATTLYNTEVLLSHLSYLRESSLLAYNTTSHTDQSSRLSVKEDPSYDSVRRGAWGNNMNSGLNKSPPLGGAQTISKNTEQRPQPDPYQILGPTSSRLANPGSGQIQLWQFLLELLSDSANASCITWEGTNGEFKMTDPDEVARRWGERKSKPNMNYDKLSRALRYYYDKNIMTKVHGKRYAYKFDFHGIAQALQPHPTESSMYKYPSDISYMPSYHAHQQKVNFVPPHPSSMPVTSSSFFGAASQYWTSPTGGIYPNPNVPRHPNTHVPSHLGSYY
Procedure, shortened: (§1)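 Pools were built from human transcription factors expressed in yeast as GST fusions, captured on glutathione beads and DNA-barcoded, along with a tag-only sample. Incubation with 200 nmole of a 16-mer random double-stranded DNA library lasted 30 min at room temperature in Tris/NaCl/DTT/glycerol buffer, and was followed by washing, 0.1% formaldehyde crosslinking, proximity ligation, PCR amplification and Illumina NextSeq500 sequencing. Binding signal is the quotient of each hexamer's read frequency for a factor and its frequency for the tag-only sample.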

GABPA = molecular target: T2, GABPA (Homo sapiens, UniProt Q06546 1-454)
T2 sequence: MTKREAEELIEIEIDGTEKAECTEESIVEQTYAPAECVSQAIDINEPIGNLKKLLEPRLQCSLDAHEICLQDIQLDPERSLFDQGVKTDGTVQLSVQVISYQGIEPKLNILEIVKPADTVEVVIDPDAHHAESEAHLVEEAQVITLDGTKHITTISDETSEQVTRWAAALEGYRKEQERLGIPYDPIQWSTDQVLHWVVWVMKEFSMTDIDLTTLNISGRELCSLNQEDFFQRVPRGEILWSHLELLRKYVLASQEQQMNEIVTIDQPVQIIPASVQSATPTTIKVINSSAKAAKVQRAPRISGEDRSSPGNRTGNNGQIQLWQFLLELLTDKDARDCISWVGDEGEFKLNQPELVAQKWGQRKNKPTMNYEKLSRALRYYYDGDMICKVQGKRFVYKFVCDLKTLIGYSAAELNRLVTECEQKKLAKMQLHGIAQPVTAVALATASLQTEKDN
Procedure, shortened: as §1

ERG = molecular target: T3, ERG (Homo sapiens, UniProt P11308 1-479)
T3 sequence: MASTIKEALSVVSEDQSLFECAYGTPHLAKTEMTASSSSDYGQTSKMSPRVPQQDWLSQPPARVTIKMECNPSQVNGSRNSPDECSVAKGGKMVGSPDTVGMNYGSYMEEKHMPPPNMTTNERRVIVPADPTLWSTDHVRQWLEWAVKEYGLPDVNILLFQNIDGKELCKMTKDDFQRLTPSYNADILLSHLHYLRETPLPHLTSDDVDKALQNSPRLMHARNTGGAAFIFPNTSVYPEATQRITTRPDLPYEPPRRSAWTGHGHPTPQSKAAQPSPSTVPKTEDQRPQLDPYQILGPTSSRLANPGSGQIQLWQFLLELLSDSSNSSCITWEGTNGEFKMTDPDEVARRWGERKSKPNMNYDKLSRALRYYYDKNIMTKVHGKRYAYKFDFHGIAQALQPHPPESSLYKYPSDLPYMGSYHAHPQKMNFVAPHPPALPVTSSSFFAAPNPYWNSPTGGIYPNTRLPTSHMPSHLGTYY
Procedure, shortened: as §1

ELF1 = ELF1 (Homo sapiens, UniProt P32519 1-619)
Chain of ELF1 (P32519 whole entry): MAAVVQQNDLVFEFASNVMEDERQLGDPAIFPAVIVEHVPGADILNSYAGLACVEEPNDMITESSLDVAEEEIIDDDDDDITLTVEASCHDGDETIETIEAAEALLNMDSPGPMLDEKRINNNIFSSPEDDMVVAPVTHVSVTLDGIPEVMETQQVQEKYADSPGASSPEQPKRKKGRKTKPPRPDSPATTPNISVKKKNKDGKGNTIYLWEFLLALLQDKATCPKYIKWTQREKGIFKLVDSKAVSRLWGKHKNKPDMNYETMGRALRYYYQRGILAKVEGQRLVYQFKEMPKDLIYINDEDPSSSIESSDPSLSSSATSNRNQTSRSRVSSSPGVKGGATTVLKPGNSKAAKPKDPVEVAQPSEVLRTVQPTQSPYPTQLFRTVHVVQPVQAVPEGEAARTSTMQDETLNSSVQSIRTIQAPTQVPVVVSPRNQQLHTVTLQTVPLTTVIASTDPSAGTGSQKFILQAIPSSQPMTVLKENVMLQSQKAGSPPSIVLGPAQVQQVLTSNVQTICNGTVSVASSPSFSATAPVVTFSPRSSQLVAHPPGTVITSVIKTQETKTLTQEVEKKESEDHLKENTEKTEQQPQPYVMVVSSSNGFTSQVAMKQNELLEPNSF
Procedure, shortened: as §1

EHF = molecular target: T4, EHF (Homo sapiens, UniProt Q9NZC4 1-300)
T4 sequence: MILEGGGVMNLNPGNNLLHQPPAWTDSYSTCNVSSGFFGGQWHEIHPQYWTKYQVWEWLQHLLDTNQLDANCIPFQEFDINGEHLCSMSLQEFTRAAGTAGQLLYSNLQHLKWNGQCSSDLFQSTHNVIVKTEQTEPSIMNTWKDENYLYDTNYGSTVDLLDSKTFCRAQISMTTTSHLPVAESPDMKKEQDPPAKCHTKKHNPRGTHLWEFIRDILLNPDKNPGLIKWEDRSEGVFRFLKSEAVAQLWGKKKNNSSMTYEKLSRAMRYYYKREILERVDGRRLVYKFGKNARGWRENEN
Procedure, shortened: as §1

SPI1 = SPI1 (Homo sapiens, UniProt P17947 1-270)
Procedure, shortened: as §1

SPIB = SPIB (Homo sapiens, UniProt Q01892 1-262)
Chain of SPIB (Q01892 whole entry): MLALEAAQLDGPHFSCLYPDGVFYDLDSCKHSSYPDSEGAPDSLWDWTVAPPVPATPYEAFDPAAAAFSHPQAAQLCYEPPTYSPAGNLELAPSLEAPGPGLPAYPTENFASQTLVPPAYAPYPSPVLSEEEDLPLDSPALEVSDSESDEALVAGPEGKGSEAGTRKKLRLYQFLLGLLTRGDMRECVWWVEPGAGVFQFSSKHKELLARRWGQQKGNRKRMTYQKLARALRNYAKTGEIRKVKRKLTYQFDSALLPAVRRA
Procedure, shortened: as §1

FEV = molecular target: T5, FEV (Homo sapiens, UniProt Q99581 1-238)
T5 sequence: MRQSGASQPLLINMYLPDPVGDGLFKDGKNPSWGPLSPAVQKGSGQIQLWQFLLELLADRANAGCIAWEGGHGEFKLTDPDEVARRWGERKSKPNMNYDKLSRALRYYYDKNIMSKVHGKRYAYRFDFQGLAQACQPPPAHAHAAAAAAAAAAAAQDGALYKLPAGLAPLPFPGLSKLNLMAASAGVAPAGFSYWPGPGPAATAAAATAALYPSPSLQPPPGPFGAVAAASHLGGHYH
Procedure, shortened: as §1

ETV5 = ETV5 (Homo sapiens, UniProt P41161 1-510)
Chain of ETV5 (P41161 whole entry): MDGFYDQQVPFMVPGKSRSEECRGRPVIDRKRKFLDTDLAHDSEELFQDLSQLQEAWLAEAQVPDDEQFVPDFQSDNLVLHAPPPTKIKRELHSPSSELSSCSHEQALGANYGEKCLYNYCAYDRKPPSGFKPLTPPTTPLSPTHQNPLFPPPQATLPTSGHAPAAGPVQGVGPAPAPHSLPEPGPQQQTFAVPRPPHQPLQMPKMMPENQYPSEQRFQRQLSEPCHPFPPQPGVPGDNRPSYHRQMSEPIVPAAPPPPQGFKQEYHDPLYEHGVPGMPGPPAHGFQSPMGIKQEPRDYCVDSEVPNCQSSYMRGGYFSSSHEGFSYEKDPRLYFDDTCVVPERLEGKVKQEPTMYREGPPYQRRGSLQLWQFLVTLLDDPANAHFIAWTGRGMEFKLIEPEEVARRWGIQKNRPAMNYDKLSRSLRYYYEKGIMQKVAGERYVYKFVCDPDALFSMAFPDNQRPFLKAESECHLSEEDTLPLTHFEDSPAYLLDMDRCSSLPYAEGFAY
Procedure, shortened: as §1

ELF4 = ELF4 (Homo sapiens, UniProt Q99607 1-663)
Chain of ELF4 (Q99607 whole entry): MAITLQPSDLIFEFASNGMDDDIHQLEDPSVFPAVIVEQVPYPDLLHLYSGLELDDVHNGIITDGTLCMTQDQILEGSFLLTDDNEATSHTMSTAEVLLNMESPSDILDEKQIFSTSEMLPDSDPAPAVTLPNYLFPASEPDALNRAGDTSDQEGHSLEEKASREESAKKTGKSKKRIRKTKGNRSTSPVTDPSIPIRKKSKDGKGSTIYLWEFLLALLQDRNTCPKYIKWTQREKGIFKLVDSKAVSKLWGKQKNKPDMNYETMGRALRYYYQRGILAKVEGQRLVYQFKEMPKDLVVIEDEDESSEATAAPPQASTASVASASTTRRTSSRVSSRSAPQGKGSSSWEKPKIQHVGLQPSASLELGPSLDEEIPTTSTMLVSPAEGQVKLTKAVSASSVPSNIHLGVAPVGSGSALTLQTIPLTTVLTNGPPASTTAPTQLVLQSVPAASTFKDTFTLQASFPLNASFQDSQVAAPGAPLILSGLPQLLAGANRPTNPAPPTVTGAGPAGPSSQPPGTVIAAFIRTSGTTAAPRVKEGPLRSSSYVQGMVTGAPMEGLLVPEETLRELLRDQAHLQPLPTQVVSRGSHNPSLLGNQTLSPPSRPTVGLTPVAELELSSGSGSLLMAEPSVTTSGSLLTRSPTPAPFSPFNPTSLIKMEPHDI
Procedure, shortened: as §1

ETV2 = molecular target: T6, ETV2 (Homo sapiens, UniProt O00321 1-342)
T6 sequence: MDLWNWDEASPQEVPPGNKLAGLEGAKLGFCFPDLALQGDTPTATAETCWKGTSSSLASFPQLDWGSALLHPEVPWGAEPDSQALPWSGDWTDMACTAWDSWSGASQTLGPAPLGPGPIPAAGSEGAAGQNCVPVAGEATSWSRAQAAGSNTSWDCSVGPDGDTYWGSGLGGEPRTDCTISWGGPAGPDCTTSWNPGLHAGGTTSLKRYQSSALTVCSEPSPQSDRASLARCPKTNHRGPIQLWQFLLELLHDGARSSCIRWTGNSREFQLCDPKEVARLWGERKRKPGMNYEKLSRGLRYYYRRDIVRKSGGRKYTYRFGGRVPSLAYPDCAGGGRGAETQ
Procedure, shortened: as §1

ELF3 = molecular target: T7, ELF3 (Homo sapiens, UniProt P78545 1-371)
T7 sequence: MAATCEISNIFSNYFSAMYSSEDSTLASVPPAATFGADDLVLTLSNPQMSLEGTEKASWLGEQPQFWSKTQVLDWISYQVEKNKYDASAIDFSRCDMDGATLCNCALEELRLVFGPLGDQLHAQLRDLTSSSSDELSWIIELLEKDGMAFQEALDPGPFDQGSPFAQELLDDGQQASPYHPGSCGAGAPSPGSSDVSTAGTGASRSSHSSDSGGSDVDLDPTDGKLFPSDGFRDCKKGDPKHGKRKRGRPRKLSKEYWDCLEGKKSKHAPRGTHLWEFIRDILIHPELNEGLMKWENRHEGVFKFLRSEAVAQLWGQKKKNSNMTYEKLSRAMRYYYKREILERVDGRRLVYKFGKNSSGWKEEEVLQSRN
Procedure, shortened: as §1

ETV1 = ETV1 (Homo sapiens, UniProt P50549 1-477)
Chain of ETV1 (P50549 whole entry): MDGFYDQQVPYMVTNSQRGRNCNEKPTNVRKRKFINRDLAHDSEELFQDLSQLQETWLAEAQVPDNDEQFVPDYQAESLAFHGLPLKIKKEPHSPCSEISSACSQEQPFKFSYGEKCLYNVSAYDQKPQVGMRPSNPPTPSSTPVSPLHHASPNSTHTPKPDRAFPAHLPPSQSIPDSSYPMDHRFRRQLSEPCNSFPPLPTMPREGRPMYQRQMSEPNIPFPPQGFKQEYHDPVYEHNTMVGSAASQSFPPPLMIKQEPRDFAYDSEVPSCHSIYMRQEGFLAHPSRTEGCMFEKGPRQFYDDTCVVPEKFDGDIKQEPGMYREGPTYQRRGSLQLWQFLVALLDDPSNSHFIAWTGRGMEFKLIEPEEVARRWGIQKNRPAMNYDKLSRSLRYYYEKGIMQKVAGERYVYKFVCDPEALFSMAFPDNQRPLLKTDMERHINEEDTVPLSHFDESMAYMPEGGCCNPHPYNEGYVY
Procedure, shortened: as §1

ERF = molecular target: T8, ERF (Homo sapiens, UniProt P50548 1-548)
T8 sequence: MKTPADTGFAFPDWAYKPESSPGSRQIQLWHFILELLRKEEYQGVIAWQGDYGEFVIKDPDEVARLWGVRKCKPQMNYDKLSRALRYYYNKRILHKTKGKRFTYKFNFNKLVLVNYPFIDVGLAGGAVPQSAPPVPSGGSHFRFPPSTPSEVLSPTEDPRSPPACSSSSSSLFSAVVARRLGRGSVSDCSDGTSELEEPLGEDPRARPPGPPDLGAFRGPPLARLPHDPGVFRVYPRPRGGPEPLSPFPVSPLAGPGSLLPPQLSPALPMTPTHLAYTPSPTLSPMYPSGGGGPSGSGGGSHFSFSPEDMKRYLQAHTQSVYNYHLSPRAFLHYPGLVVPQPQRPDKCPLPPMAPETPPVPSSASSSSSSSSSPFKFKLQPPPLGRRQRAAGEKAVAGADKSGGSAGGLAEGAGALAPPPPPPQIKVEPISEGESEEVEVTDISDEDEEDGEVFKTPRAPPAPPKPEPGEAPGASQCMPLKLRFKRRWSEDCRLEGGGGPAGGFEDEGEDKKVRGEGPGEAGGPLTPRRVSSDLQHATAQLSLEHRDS
Procedure, shortened: as §1

ETV3L = molecular target: T9, ETV3L (Homo sapiens, UniProt Q6ZN32 1-361)
T9 sequence: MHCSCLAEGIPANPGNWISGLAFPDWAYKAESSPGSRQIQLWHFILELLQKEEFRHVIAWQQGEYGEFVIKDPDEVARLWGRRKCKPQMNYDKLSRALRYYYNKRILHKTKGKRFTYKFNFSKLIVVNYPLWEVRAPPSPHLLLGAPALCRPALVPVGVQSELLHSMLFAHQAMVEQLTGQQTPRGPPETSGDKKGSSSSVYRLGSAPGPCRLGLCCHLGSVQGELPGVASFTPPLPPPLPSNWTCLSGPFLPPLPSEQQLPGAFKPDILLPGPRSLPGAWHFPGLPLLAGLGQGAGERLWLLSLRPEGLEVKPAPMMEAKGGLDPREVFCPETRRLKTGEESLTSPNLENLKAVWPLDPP
Procedure, shortened: as §1

ETS2 = molecular target: T10, ETS2 (Homo sapiens, UniProt P15036 1-469)
T10 sequence: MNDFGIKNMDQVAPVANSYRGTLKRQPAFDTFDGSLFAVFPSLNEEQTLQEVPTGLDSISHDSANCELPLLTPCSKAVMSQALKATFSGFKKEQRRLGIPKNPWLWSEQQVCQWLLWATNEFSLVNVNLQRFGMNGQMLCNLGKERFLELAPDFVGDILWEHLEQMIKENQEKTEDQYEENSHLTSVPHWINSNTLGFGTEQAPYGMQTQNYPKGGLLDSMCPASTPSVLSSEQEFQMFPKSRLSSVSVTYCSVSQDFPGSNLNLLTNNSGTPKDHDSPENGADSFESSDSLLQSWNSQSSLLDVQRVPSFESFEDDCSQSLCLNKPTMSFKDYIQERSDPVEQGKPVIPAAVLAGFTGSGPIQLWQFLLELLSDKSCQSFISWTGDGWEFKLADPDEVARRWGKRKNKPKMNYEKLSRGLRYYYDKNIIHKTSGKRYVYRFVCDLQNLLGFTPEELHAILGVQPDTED
Procedure, shortened: as §1

ETV7 = molecular target: T11, ETV7 (Homo sapiens, UniProt Q9Y603 1-341)
T11 sequence: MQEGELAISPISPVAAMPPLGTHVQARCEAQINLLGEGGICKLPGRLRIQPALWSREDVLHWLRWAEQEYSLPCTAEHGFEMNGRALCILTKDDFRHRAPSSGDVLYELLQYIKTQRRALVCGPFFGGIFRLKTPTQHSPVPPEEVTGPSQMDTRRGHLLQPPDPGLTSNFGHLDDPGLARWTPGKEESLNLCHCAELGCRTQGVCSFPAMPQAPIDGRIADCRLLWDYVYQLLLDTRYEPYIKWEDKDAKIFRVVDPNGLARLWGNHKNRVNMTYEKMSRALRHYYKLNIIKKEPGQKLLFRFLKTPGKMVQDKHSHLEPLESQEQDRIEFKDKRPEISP
Procedure, shortened: as §1

ETV3 = molecular target: T12, ETV3 (Homo sapiens, UniProt P41162-2 1-143)
T12 sequence: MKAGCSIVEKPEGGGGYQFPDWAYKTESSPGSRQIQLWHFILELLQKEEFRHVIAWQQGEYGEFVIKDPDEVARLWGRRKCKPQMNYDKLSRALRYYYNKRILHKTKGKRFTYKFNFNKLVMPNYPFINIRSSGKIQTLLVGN
Procedure, shortened: as §1

ETV6 = ETV6 (Homo sapiens, UniProt P41212 1-452)
Chain of ETV6 (P41212 whole entry): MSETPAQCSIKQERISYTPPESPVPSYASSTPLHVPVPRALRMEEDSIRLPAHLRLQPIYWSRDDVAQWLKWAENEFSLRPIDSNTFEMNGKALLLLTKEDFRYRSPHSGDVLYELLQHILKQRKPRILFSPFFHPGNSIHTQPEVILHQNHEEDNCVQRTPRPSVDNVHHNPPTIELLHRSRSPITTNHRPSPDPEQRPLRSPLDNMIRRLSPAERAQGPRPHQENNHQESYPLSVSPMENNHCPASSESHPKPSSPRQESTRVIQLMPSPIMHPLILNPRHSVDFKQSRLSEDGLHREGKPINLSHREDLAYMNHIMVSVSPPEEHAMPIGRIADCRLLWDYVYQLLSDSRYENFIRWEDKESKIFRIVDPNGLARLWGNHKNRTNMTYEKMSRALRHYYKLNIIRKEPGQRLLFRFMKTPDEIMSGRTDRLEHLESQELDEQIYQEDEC
Procedure, shortened: as §1

GTCCTG
binding signal (FLI1): 1.09 fold enrichment (6-mer frequency, TF over GST control)
binding signal (GABPA): 1.05 fold enrichment (6-mer frequency, TF over GST control)
binding signal (ERG): 1.17 fold enrichment (6-mer frequency, TF over GST control)
binding signal (ELF1): 1.15 fold enrichment (6-mer frequency, TF over GST control)
binding signal (EHF): 1.09 fold enrichment (6-mer frequency, TF over GST control)
binding signal (SPI1): 1.16 fold enrichment (6-mer frequency, TF over GST control)
binding signal (SPIB): 1.15 fold enrichment (6-mer frequency, TF over GST control)
binding signal (FEV): 1.1 fold enrichment (6-mer frequency, TF over GST control)
binding signal (ETV5): 1.08 fold enrichment (6-mer frequency, TF over GST control)
binding signal (ELF4): 1.09 fold enrichment (6-mer frequency, TF over GST control)
binding signal (ETV2): 1.29 fold enrichment (6-mer frequency, TF over GST control)
binding signal (ELF3): 1.07 fold enrichment (6-mer frequency, TF over GST control)
binding signal (ETV1): 1.17 fold enrichment (6-mer frequency, TF over GST control)
binding signal (ERF): 1.08 fold enrichment (6-mer frequency, TF over GST control)
binding signal (ETV3L): 1.19 fold enrichment (6-mer frequency, TF over GST control)
binding signal (ETS2): 1.02 fold enrichment (6-mer frequency, TF over GST control)
binding signal (ETV7): 1.26 fold enrichment (6-mer frequency, TF over GST control)
binding signal (ETV3): 1.2 fold enrichment (6-mer frequency, TF over GST control)
binding signal (ETV6): 1.16 fold enrichment (6-mer frequency, TF over GST control)
